Shown are actives, neighbours in structure and some others; about 2.9% of the full set was active somewhere.
DNA FID counter = displaces DNA intercalator in HCV helicase counter-screen; DNA fluorescent intercalator displacement, fluorescence; inhibition, % at 7.9 µM; 290,000 compounds, 0.17% hits; AID 1845; in the data active = inhibition above about 37%;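 also: higher means more ethidium bromide displaced from hairpin DNA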
MEKK2mut PB1 HTS = signal of MEK5 binding to mutant human MEKK2 PB1 domain; bead flow cytometry, Alexa488-MEK5 binding to MEKK2 mutant; percent response, % at 10 µM; 290,000 compounds, 0.35% hits; in the data active = percent response above about 24%, passing the limit was not always enough
MEKK3 PB1 HTS = modulators (inhibitors or enhancers) of MEK5 binding to human MEKK3 PB1 domain; bead-based flow cytometry, Alexa488-MEK5 binding to MEKK3; actives lie on both sides; 0 = blocked by unlabeled MEK5, 100 = vehicle; binding response (% of control), % at 10 µM; 290,000 compounds, 1.4% hits; AID 1529;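 active = binding response more than 3 SD above or below the average of its plate-row segment, actives on both sides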;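 also: Alexa488 bead fluorescence after subtracting the streptavidin-only scavenger bead signal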
dFosB act-1 = mouse delta FosB homodimer activation | P13346 | purified delta FosB, TAMRA-CDK5 oligo fluorescence polarization; percent of positive-control signal above neutral wells | activation, % at 25 µM | 340,000 compounds, 0.99% hits | AID 493131;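 active = mean activation above about 17%, with every replicate also reaching it, limit read from the data, passing the limit was not always enough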
Target sequence (P13346 whole entry, looked up): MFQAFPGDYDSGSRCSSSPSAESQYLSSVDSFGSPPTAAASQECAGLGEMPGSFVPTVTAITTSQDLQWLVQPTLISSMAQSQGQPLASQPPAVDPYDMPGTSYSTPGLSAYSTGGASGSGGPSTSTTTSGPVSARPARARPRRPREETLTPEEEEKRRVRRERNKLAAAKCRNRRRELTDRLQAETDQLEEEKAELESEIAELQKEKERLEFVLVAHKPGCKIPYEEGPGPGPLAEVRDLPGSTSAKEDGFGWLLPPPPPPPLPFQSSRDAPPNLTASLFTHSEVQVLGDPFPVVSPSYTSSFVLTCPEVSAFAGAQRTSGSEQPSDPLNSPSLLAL
MEKK2 WT-MEK5 = raises or lowers MEK5 binding to wildtype human MEKK2 PB1 domain; Q9Y2U5; bead flow cytometry, Alexa488-MEK5 binding to MEKK2 WT; actives lie on both sides; binding response (% of control), % at 10 µM; 290,000 compounds, 1.1% hits; in the data active = binding response below about 67% or above about 130%
MEKK2wt confirm = raises or lowers MEK5 binding to wildtype human MEKK2, retest; shares compounds with MEKK3 PB1 HTS; bead flow cytometry, Alexa488-MEK5 binding to MEKK2 WT; actives lie on both sides; binding response (% of control), % at 10 µM; 5,900 compounds, 2.4% hits; in the data active = binding response below about 16% or above about 210%; inactive = in between
MEKK2mut confirm = signal of MEK5 binding to mutant human MEKK2, retest | shares compounds with MEKK3 PB1 HTS | bead flow cytometry, Alexa488-MEK5 binding to MEKK2 mutant | percent response, % at 10 µM | 5,900 compounds, 2% hits | AID 1893; in the data active = percent response mostly above about 71%, no sharp cut-off; inactive = mostly below about 38%;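 also: higher means compound restores mutant binding toward wildtype level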
MEKK3 confirm = MEKK3-MEK5 PB1 inhibition, single concentration confirmation. AID 1894. binding response (% of control), % at 10 µM. shares compounds with MEKK3 PB1 HTS. 5,900 compounds, 1.8% hits. bead flow cytometry, Alexa488-MEK5 binding to MEKK3; active compounds read low;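 active = binding response below 72% of control, or above a set upper limit, though filed actives all read lower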;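 also: lower values mean stronger disruption of MEK5 binding to MEKK3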
dFosB act-2 = activators of mouse delta FosB homodimer DNA binding; shares compounds with dFosB act-1; purified delta FosB, TAMRA-CDK5 oligo fluorescence polarization; normalised: neutral wells 0, positive control 100; activation, % at 24.9 µM; 2,400 tested, under 10 active;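 active = highest replicate activation at or above 34% and every replicate reaching that threshold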;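 also: higher polarization means more probe DNA bound by delta FosB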
Hits are given with their value; - = inactive; . = no result shown; ! = not confirmed by another sample; [ ] = another dose, or the depositor's remark.

SMILES	DNA FID counter	MEKK2mut PB1 HTS	MEKK3 PB1 HTS	dFosB act-1	MEKK2 WT-MEK5	MEKK2wt confirm	MEKK2mut confirm	MEKK3 confirm	others
Cc1cccc(N2C(=O)NC(=O)/C(=C\c3ccc4c(c3)CCCN4Cc3ccccc3)C2=O)c1	-	159	139	-	146	-	-	-
CCC1C(c2ccccc2)NC(c2ccccc2)CC1(O)c1ccc(F)cc1 (stereo not drawn)	-	-	-	-	152	-	-	-
O=C(Nc1cccc(Cl)c1)OC1CN2CCC1CC2 (stereo not drawn)	-	-	-	-	147	-	-	-
Cc1ncc2n1-c1ccc(Cl)cc1C(c1ccccc1F)=NC2	.	.	.	-	.	.	.	.
O=C1NC(=O)C(=Cc2coc3ccccc3c2=O)C(=O)N1	-	184	-	-	282	-	-	-
CC1(C)CC[C@]2(C)CC[C@]3(C)C4C[C@@H]5OO[C@@]6(O5)C(CCCC6(C)C)[C@]4(C)CC[C@@]3(C)C2C1 (stereo partly drawn)	.	-	-	-	-	.	.	.
FC(F)(F)c1ccc2c(c1)N(CCCN1CCN(CCCl)CC1)c1ccccc1S2	-	24	-	-	173	-	-	-
CS(=O)(=O)Nc1ccc(Cc2noc(-c3ccc4[nH]cc(CCN)c4c3)n2)cc1	-	-	-	.	156!	-	-	-
O=C(Nc1ccc(Cl)cc1)OC1CN2CCC1CC2 (stereo not drawn)	-	-	-	-	-	.	.	.
Oc1ccc2c3c1OC1C(O)CC[C@@]4(O)[C@@H](C2)N(CC2CCC2)CC[C@]314 (stereo partly drawn)	-	-	-	.	53![inhibitor]	-	-	-
NCCc1c[nH]c2ccc(F)cc12	-	-	-	.	-	.	.	.
OCCCCO	.	.	.	-	.	.	.	.
Cc1cc(C=C2C(=O)N(C)C(=S)N(C)C2=O)c(C)n1C1CCCC1	-	-	-	-	55[inhibitor]	-	-	-
N[C@@H](Cc1ccccc1)C(=O)N1C[C@H]2C[C@@H](C1)c1cccc(=O)n1C2	-	-	-	-	-	.	.	.
COc1ccc(NC(=O)c2cc([N+](=O)[O-])ccc2N2CCNCC2)cc1	-	.	.	-	.	.	.	.
Cc1ccc(CN2C3CCCC2CC(NC(=S)NCc2ccccc2)C3)cc1 (stereo not drawn)	-	62	-	-	195	-	-	-
O=[N+]([O-])c1cc(-c2ccc([As](=O)(O)O)cc2)ccc1[As](=O)(O)O	-	-	-	.	-	.	.	.
CC1=NN(c2ccccc2)C(=O)C1/C=C1/C(=O)NC(=O)N(c2cccc(C)c2)C1=O (stereo not drawn)	-	-	-	.	-	.	.	.
CNC(=S)NC1CC2CCCC(C1)N2CC(C)C (stereo not drawn)	-	-	-	-	-	.	.	.
S=P(NCCSCc1ccccc1)(N1CC1)N1CC1	.	.	.	-	.	.	.	.
CNC(=O)O/N=C/c1nn(C(=O)C(C)(C)C)cc1Br	-	-	-	-	-	.	.	.
CC1(C)C2SCC(=O)N2CCN1CC(=O)NN (stereo not drawn)	-	-	128	-	-	-	-	-
CC1(c2ccccc2)NCCN2C(=O)CSC21 (stereo not drawn)	-	-	-	-	-	.	.	.
NCCNc1ccc([N+](=O)[O-])c2cccnc12	-	-	-	16	-	.	.	.	dFosB act-2=-

Bioassay records deposited in PubChem BioAssay by several laboratories.
